Bioassay records: PubChem, National Center for Advancing Translational Sciences (NCATS)
VDR inh – vitamin D3 receptor (human) inhibition; VDR-SRC2-3 peptide fluorescence polarization, 2 h; AID 504847; 400,000 tested, 0.93% active; Potency, µM, actives largely listed as inhibitors
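After 23 nl compound addition and a short centrifugation, plates sat for 2 hours at ambient temperature; polarization of fluorescence then indicated loss of VDR binding to peptide SRC2-3.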
GCN5L2 inh – blocks human GCN5L2 histone acetyltransferase; AID 504327; GCN5L2 HAT assay, ThioGlo1 CoA-SH fluorescence; Potency, µM (series often up to 58.9 µM), usual class: inhibitors; 390,000 tested, 0.21% active; Q92830
Target sequence (Q92830 whole entry, looked up): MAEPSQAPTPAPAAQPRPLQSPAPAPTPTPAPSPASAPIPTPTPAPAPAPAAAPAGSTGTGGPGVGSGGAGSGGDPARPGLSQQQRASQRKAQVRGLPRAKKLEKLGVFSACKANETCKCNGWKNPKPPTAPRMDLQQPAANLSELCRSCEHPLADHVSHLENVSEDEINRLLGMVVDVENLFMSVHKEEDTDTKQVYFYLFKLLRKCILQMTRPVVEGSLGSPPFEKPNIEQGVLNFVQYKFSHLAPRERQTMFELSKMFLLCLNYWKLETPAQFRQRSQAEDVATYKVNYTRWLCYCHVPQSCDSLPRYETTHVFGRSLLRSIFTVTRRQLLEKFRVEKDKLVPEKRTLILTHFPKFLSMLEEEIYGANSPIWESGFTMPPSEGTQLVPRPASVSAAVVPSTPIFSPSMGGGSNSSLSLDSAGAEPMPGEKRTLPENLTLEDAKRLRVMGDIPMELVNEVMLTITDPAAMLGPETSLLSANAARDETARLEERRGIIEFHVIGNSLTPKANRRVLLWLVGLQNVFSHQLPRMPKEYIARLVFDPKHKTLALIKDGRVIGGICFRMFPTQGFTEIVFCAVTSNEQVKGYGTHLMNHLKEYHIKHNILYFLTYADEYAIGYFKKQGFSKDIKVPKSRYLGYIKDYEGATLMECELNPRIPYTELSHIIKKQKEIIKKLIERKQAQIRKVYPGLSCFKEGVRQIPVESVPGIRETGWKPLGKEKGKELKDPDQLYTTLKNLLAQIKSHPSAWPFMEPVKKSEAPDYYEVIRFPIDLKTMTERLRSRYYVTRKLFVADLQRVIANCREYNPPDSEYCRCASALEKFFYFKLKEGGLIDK
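Compounds, pin-transferred from DMSO stocks, meet 20nM GCN5L2 for 15 min before the reaction begins with H3(1-25) peptide (75uM) and acetyl-CoA (70uM). Thiol-reactive ThioGlo1 reports CoA release over 20 min at room temperature.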
TrxR1 inh – blocks rat thioredoxin reductase 1; O89049; recombinant rTrxR1, NADPH fluorescence consumption, selenite substrate; Potency, µM (top dose mostly 114 µM), hits mostly inhibitors; 390,000 tested, 1% active; AID 588453; note: nearly all actives have a fitted effect of over 65% in size
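Rat TrxR1 (90 nM in the dispensed reagent) was pre-reduced with 400 uM NADPH for 5 min at room temperature, then incubated with compound for 15 min. After 400 uM selenite was added, NADPH fluorescence (Ex 340/Em 450 nm) was followed for 8 min.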
TrxR1 substrate – is turned over as a substrate by rat TrxR1 | Potency, µM (titrated, usually from 114 µM) | O89049 | 390,000 tested, 0.01% active | purified TrxR1 substrate turnover, NADPH consumption readout; note: nearly all actives have a fitted effect of over 50% in size
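Rat TrxR1, dispensed at 90 nM, was prereduced with 400 uM NADPH (final) for 5 min at ~22 deg C, then incubated with compound 15 min before 400 uM selenite. A first-read NADPH fluorescence drop versus no-compound background flagged substrates.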
Each line names hits and unclear results; the compound was inactive in the other large screens; ! = not active in a repeat. This is a sample that favours compounds with a hit; in the whole collection about 1.8% have one here. Calls come from the whole dose curve; as a rule, active = well fitted curve in the direction sought with a large enough effect; inconclusive = small, poorly fitted or top-dose-only effect, or another doubt; inactive = no such curve, though single readings can be large; an effect the other way counts as inactive or inconclusive.

COC(=O)CC1C(C)(C)C(OC(C)=O)[C@@]2(O)C=C3C4CC(=O)OC(c5ccoc5)[C@]4(C)CCC3[C@@]1(C)C2=O (some centres not stated)	none (no result: TrxR1 inh, TrxR1 substrate)
CCOC(=O)c1c(NC(=O)C2c3ccccc3Oc3ccccc32)sc(C(=O)N(CC)CC)c1C	VDR inh 71µM
COC(=O)c1cc2oc3ccccc3c2n1Cc1cc(C)ccc1C	none
CCOC(=O)c1c(NC(=S)NC)sc2c1CC(C)(C)SC2	VDR inh inconclusive, TrxR1 inh 11.2µM
CCn1nc(C)cc1C(=O)Sc1cccc(Br)c1	VDR inh inconclusive, TrxR1 inh 7.9µM
Cc1noc(C)c1CSc1nc2ccccc2n1CCc1ccccc1	VDR inh 79µM
Cc1cc(O)c(C(C)C)cc1N=Cc1ccccc1[N+](=O)[O-]	VDR inh 32µM (no result: GCN5L2 inh)
O=C(NCc1ccco1)/C(=C\c1ccco1)NC(=O)c1ccco1	TrxR1 inh 50.1µM
O=C1C=C(N2CCOCC2)c2ccccc2C1=O	VDR inh inconclusive, TrxR1 inh inconclusive, TrxR1 substrate 25µM
NC(=O)c1ccccc1C[C@H](C(=O)O)N1C(=O)c2ccc(C(=O)O)cc2C1=O	none (no result: VDR inh, TrxR1 inh, TrxR1 substrate)
NC(=O)c1ccsc1NC(=O)CCS(=O)(=O)c1ccccc1	none
CCOC(=O)COc1c(Cl)cc(/C=C2\N=C(C)OC2=O)cc1OC	VDR inh inconclusive, TrxR1 inh 14µM (no result: GCN5L2 inh)
Cc1[nH]c2ccccc2c1C1C(c2ccccc2)=NN=C(C(C)C)N1O (configuration not stated)	TrxR1 inh 45µM
CCOC(=O)c1ccc(N2C(=O)C3CC=CCC3C2=O)cc1 (configuration not stated)	none
O=C1C(Cl)=C(NCCCO)C(=O)c2ccccc21	none
CC(C(=O)c1ccccc1)[n+]1ccc(Cl)c2ccc(Cl)cc21 (configuration not stated)	none (no result: VDR inh, GCN5L2 inh)
C=C1c2cccc(O)c2C(O)=C2C(=O)[C@]3(O)C(O)=C(C(N)=O)C(=O)C(N(C)C)C3C(O)C12 (some centres not stated)	VDR inh 35µM, GCN5L2 inh 10µM (no result: TrxR1 inh, TrxR1 substrate)
CCC(=O)Nc1ccc2nc(SCCOc3ccc(C)cc3)sc2c1	none
O=c1c2nc(Br)n([C@@H]3O[C@@H]4CO[P@@](O)(=S)O[C@H]4[C@H]3O)c2nc2[nH]c(-c3ccccc3)cn12	none (no result: TrxR1 inh, TrxR1 substrate)
COc1cccc(-c2nc(CS(=O)CC(=O)O)c(C)o2)c1 (configuration not stated)	none
O=[N+]([O-])c1cc(C(F)(F)F)cc([N+](=O)[O-])c1NN=C1CCCCC1	VDR inh 50µM
COc1cc(/C=N/NC(=O)CCNC(=O)c2ccccc2Cl)ccc1O	none
Cc1cccc(N2C(S)=C(C#N)C(=O)NC2c2ccco2)c1 (configuration not stated)	VDR inh 28µM
CC(C)[C@H](NC(=O)c1ccc(Cl)cc1)C(=O)OCC(=O)N1CCN(c2ccccc2)CC1	TrxR1 inh 32µM
CCN(CC)c1ccc2c(c1)oc(=O)c1c(Cl)cc(=O)oc12	VDR inh inconclusive, TrxR1 inh 35µM
FC(F)(F)c1ccc(C2Nc3cccc4cccc(c34)N2)cc1	TrxR1 inh 28µM
O=C(NC(=S)Nc1cccc2cc(O)ccc12)c1ccccc1Br	TrxR1 inh 50µM
COc1ccc(NS(=O)(=O)c2ccc(I)cc2)cc1N1CCN(C)CC1	GCN5L2 inh inconclusive (no result: TrxR1 inh, TrxR1 substrate)
COc1cc(/C=C2\SC(=O)N(CC(=O)Nc3cccc(C)c3)C2=O)cc([N+](=O)[O-])c1O	VDR inh 71µM
N#CC1=C(N)Oc2c(ccc3cccnc23)C1c1cccnc1 (configuration not stated)	TrxR1 inh 50µM
COc1cc2c(cc1NC(=O)C(C)Oc1ccc(Cl)cc1Cl)oc1ccccc12 (configuration not stated)	none
Cc1ccnc(Sc2ccc([N+](=O)[O-])cc2[N+](=O)[O-])n1	TrxR1 inh 20µM
N#C/C(=C\c1c(Oc2ccc(Cl)cc2)nc2ccccn2c1=O)C(=O)NC1CCS(=O)(=O)C1 (configuration not stated)	VDR inh 50µM
CCn1nc(C)cc1C(=O)Sc1ccc(Cl)cc1Cl	VDR inh 79µM, TrxR1 inh inconclusive
O=C1C=CC2(O[C@H](c3ccccc3)[C@@H](c3ccccc3)O2)[C@H](Sc2ccccc2O)C1	VDR inh 10µM, TrxR1 inh inconclusive (no result: GCN5L2 inh)
CCCc1nc(SCC(=O)c2ccc(F)cc2)c2ccccc2n1	VDR inh 89µM
CCc1ccccc1NC(=O)Cn1cc(S(=O)(=O)N2CCCC2)c(S(=O)(=O)N2CCCC2)c1	none
CC(C)c1cccc(NC(=O)COC(=O)c2ccccc2OCc2cccc(Br)c2)c1	none (no result: VDR inh, GCN5L2 inh)
CCOC(=O)C1CCCN(c2ccc(NC(=O)c3snc4c(=O)[nH]c(C)nc34)cc2)C1 (configuration not stated)	GCN5L2 inh 2.5µM
Cn1cc(S(=O)(=O)N2CCCCC2)cc1C(=O)NCc1ccc(Cl)cc1	none
Cc1ccc(Sc2c(C)nn(C(=O)c3ccc(Cl)cc3)c2C)cc1	none
Cc1ccc(Cl)cc1-n1ncc2c(N3CCC(C)CC3)ncnc21	none
Cc1cccc(NC(=S)NNc2cccc(Cl)c2)c1	VDR inh 28µM
CC(=O)Nc1ccc(OC(=O)c2ccc(Cl)cc2)cc1	none
N[C@H](CS)C(=O)O	VDR inh inconclusive (no result: TrxR1 inh, TrxR1 substrate)
S=C(NCc1ccccc1)NNc1nc2ccccc2[nH]1	VDR inh 25.1µM, GCN5L2 inh inconclusive
Cc1[nH]c2ccccc2c1C(=O)CNc1ccc(Br)cc1	none (no result: VDR inh, GCN5L2 inh)
Cc1ccnc2c(Cl)ccc(Cl)c12	none (no result: VDR inh, GCN5L2 inh)
N=C1S/C(=C\c2cccc3ccccc23)C(=O)N1c1ccc(F)cc1	none
CC(=O)OCON[N+]([O-])=NC1CCCCC1	none (no result: GCN5L2 inh)
Cc1ccc(NC(=O)c2cncc(Br)c2)cc1S(=O)(=O)N(C)C	VDR inh 45µM
CCOC(=O)C1CCN(C(=O)Nc2ccc3nc(-c4ccco4)c(-c4ccco4)nc3c2)CC1	VDR inh inconclusive, GCN5L2 inh inconclusive, TrxR1 inh 3.2µM
Fc1ccc(C2Nc3cccc4cccc(c34)N2)cc1	TrxR1 inh 25µM
COc1ccc(CC(=O)NO)cc1OC	none (no result: VDR inh, GCN5L2 inh)
O=C(O)CCC/C=C\CC1C2CCC(O2)C1CNNC(=O)Nc1ccccc1 (configuration not stated)	none (no result: TrxR1 inh, TrxR1 substrate)
Nc1cccnc1Sc1ccc(Cl)cc1	TrxR1 inh inconclusive
O=C1OC(c2ccccc2)/C(=C(/O)c2ccc(Cl)cc2)C1=O (configuration not stated)	VDR inh 45µM, TrxR1 inh inconclusive
Cc1cc(C)n2c(nc3ccccc32)c1C(=O)NN	none
CC[C@@H](C(=O)[C@@H](C)[C@@H](O)[C@H](C)CCc1ccc(C)c(O)c1C(=O)O)C1O[C@](CC)(C2CC[C@](O)(CC)[C@H](C)O2)C[C@@H]1C (some centres not stated)	GCN5L2 inh 16µM (no result: TrxR1 inh, TrxR1 substrate)
CCCCC(=O)OC1CCC2C3CCc4cc(O)ccc4C3CC[C@]12C (some centres not stated)	none (no result: TrxR1 inh, TrxR1 substrate)
COc1ccc2[nH]cc(CCNc3cc(-c4ccccc4C(F)(F)F)ncn3)c2c1	none (no result: TrxR1 inh, TrxR1 substrate)
COC1CC(O[C@H]2/C(C)=C/CC3CC(C[C@]4(CCC(C)C(C5CCCCC5)O4)O3)OC(=O)[C@H]3C=C(C)/C(=N/O)C4OC/C(=C\C=C\[C@@H]2C)[C@@]43O)OC(C)C1O (some centres not stated)	none (no result: TrxR1 inh, TrxR1 substrate)
O=C1CCC[C@@H]2C[C@@]3(C[C@@H]4CCN1[C@H]24)Nc1ccccc1NC3=NC1CCCCC1	none (no result: VDR inh, GCN5L2 inh)
NS(=O)(=O)c1cc(C(=O)OCC(=O)Nc2ccccc2[N+](=O)[O-])ccc1Cl	none
